21 compounds from PubChem BioAssay (NCI) can be followed below.

The structures appear in SMILES notation. The panel holds about 79,000 compounds, 15% with a hit somewhere; the sample as a whole holds those more often. A number with no mark means an inactive call. Active and inactive are the calls of the source. Rule as the data show it: active = growth inhibition above about 70%; inactive = the rest.

The nature of test [1]: NCI Yeast Anticancer Drug Screen. Data for the rad50 strain (AID 155).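 Also: 0% = growth of vehicle-only cultures of the same strain.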 The conditions noted are these: S. cerevisiae rad50 strain growth inhibition; at 50.0 µM; active compounds read high. Summed up:
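Growth of the mutant yeast was measured after compound exposure and referenced to vehicle-treated cultures.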

The nature of test [2]: NCI Yeast Anticancer Drug Screen. Data for the mec2-1 strain (AID 157). Conditions: S. cerevisiae mec2-1 strain, at 50.0 µM, active compounds read high. Summed up:
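Compounds were applied to mec2-1 yeast cells. Their growth was then compared with that of vehicle-treated cultures to give growth inhibition.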

A short description of test [3]: NCI Yeast Anticancer Drug Screen. Data for the sgs1 mgt1 strain (AID 161).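 Also: 0% = growth of cultures given vehicle only.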 Conditions: S. cerevisiae sgs1 mgt1 strain, at 50.0 µM, active compounds read high. In a few lines:
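Percent growth inhibition was derived by comparing compound-exposed mutant yeast with vehicle-exposed cultures. The strain carries alterations in DNA damage repair.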

Test [4] can be described thus: NCI Yeast Anticancer Drug Screen. Data for the cln2 rad14 strain (AID 165).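 Also: 0% = growth equal to vehicle treated cultures.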 Conditions: S. cerevisiae cln2 rad14 strain, at 50.0 µM, active compounds read high. In a few lines:
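Strain: cln2 rad14 yeast, altered in cell cycle control and DNA damage repair. Read-out: growth inhibition vs vehicle.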

The nature of test [5]: NCI Yeast Anticancer Drug Screen. Data for the bub3 strain (AID 167). The conditions noted are these: S. cerevisiae bub3 mutant strain, at 50.0 µM, active compounds read high. In a few lines:
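Whole-cell yeast assay. The mutant strain was incubated with compounds, and growth inhibition was determined by comparison with vehicle-treated cells.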

Test [6] in a line: NCI Yeast Anticancer Drug Screen. Data for the mlh1 rad18 strain (AID 175). The conditions noted are these: S. cerevisiae mlh1 rad18 strain growth inhibition; at 50.0 µM; active compounds read high. In a few lines: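 A repair-deficient yeast strain is exposed to test compound, and growth is scored relative to vehicle-treated controls.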

With `CCC(CC)C(=O)OC1CCCCC1C(C)C` (stereo unspecified), the growth inhibition in test [1] is 6.8%; in test [2] it was -3.5%; in test [3] it was -0.2%; in test [4], -13.6%; in test [5], 3.05%; in test [6], 0.35%.
`CC(=O)OCC(=O)C1(O)CCC2C3CCC4CC(=O)CCC4(C)C3C(=O)CC21C` (stereo unspecified): the growth inhibition in test [1] is -3.65%; in test [2], -5.65%; in test [3] it was -11.8%; in test [4], 20.2%; in test [5], 3.7%; in test [6], 9.4%.
With `CCCCCCCC(N)=O`, the growth inhibition is 15.7% in test [1]; -28.1% in test [2]; 8.4% in test [3]; 12.4% in test [4]; -11.6% in test [5]; -10.3% in test [6].
Regarding `Cc1cc2c(C(C)C)c(O)c(O)c(C=Nc3cccc(O)c3)c2c(O)c1-c1c(C)cc2c(C(C)C)c(O)c(O)c(C=Nc3cccc(O)c3)c2c1O`, the growth inhibition in test [1] was 27.8%; in test [2] it was 26%; in test [3], 44%; in test [4], 46.1%; in test [5] it was 50.8%; in test [6] it was 58.3%.
On to `Oc1[nH]c2ccccc2c1N=Nc1nc(-c2ccc(Br)cc2)cs1`, for which the growth inhibition in test [1] was -24.9%; in test [2], -24.8%; in test [3], -17.4%; in test [4] it was -10.2%; in test [5], 12%; in test [6], 5.5%.
With `C/C(=C\CC1C(=O)N(c2ccccc2)N(c2ccccc2)C1=O)CO`, the growth inhibition in test [1] is -10.9%; in test [2] it was -32.2%; in test [3] it was -29.9%; in test [4], -18.2%; in test [5], -28.6%; in test [6], -11.9%.
On to `Oc1ccc(N=Cc2ccc(C=Nc3ccc(O)cc3)cc2)cc1`, for which the growth inhibition in test [1] was -22.9%; in test [2] it was -12.6%; in test [3], -19%; in test [4] it was -7.7%; in test [5], -13.4%; in test [6], -16.4%.
As for `O=C1C2CN(Cc3ccccc3)CC2C(=O)N1c1ccccc1` (stereo unspecified), the growth inhibition was 1.9% in test [1]; 13% in test [2]; 9.25% in test [3]; -51.8% in test [4]; -37.7% in test [5]; 18.2% in test [6].
`COC(=O)[C@]12CCC(C)(C)C[C@H]1C1=CC[C@@H]3[C@@]4(C)CC[C@H](OC5OC(CO)C(O)C(O)C5OC5OC(CO)C(O)C(O)C5O)C(C)(C)[C@@H]4CC[C@@]3(C)[C@]1(C)CC2` (stereo partly specified): the growth inhibition in test [1] was 89% (active); in test [2] it was 90.8% (active); in test [3], 91.4% (active); in test [4] it was 90% (active); in test [5] it was 90.9% (active); in test [6], 89.5% (active).
Take `c1cnc2ncncc2n1`: the growth inhibition in test [1] is -2.6%; in test [2], 32.4%; in test [3], -8.55%; in test [4] it was 28.8%; in test [5] it was 14.4%; in test [6], 12.5%.
Take `c1ccc(CNC2Cc3ccccc3C2)cc1`: the growth inhibition in test [1] is 19.6%; in test [2], -10.7%; in test [3], 0.55%; in test [4], -36.1%; in test [5], -11.7%; in test [6] it was -2.4%.
Consider `O=C(O)CCNCC(=O)O`, for which the growth inhibition in test [1] was -28.1%; in test [2] it was -32.6%; in test [3] it was -21.9%; in test [4] it was 3.2%; in test [5], -21.7%; in test [6], -23.6%.
Take `CC1(C)N=C(N)N=C(N)N1c1cccc(OCc2cccc([N+](=O)[O-])c2)c1`: the growth inhibition in test [1] was 0.55%; in test [2], 7.2%; in test [3], -31.3%; in test [4] it was 24.6%; in test [5], -30.3%; in test [6], -14.8%.
For `NC(=O)N=P(c1ccccc1)(c1ccccc1)c1ccccc1`, the growth inhibition in test [1] is -9.9%; in test [2], 12.6%; in test [3], -6%; in test [4] it was 7.75%; in test [5], 3%; in test [6] it was -12.9%.
`N#CCCP(=O)(O)CO`: the growth inhibition in test [1] is -6.5%; in test [2], -13.3%; in test [3], 1.1%; in test [4], 0.1%; in test [5] it was 3.9%; in test [6], -26.7%.
On to `O=C(O)C(Br)C1(Br)c2ccccc2-c2ccccc21` (stereo unspecified), for which the growth inhibition in test [1] was 99.3% (active); in test [2], 99.7% (active); in test [3] it was 99.7% (active); in test [4] it was 95.4% (active); in test [5], 97.3% (active); in test [6], 99.6% (active).
In the case of `CCCCCCC(Br)CCCC` (stereo unspecified), the growth inhibition in test [1] was 15.6%; in test [2] it was -8.85%; in test [3] it was 14%; in test [4] it was -15.2%; in test [5], -7.75%; in test [6], -4.9%.
`O=C1CCSSCCC(=O)NCCCN1`: the growth inhibition in test [1] is 1%; in test [2], -5.3%; in test [3], -24.4%; in test [4], 15.2%; in test [5], -24.1%; in test [6], -6.3%.
As to `Ic1ccccc1`, the growth inhibition in test [1] was -0.9%; in test [2], 7.25%; in test [3], -41.4%; in test [4] it was -9.35%; in test [5], -45.8%; in test [6] it was -65.7%.
For `O=C1C=C(n2ccccc2=O)CCC1`, the growth inhibition in test [1] was 8.05%; in test [2], 2.15%; in test [3], 11.4%; in test [4], -29.1%; in test [5], -1.8%; in test [6], 0.05%.
With `COc1ccc(C(SCC(N)C(=O)O)(c2ccccc2)c2ccccc2)cc1` (stereo unspecified), the growth inhibition in test [1] was 32.8%; in test [2] it was -11.7%; in test [3], 37%; in test [4], -42.4%; in test [5], 10.8%; in test [6] it was 54.6%.
